This passage reports outcome and AC50 results from PubChem BioAssay (EPA / NIEHS).

Inconclusive results are not listed. The source made the active and inactive calls. How the source made its calls, unless noted: active means hit-call score of the fitted dose curve at least 0.9, where 1 is the maximum; inactive means score below 0.9.

In assay [1] the target is Myc proto-oncogene protein (Homo sapiens) (UniProt P01106). As to the kind of experiment: ATG_Myc_CIS: Attagene CIS-FACTORIAL HepG2 Assay for human Myelocytomatosis (Myc) Proto-Oncogene Transcription Factor (AID 2282990). To be noted: HepG2, Attagene cis-reporter transcription factor activity; actives raise or lower the signal. An outline of the steps: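 Transiently transfected HepG2 cells bearing cis-promoter reporter units for endogenous transcription factors; 24 h exposure. Reporter mRNA measured by RT-PCR, 6-FAM primer extension, HpaI cut and capillary electrophoresis; bidirectional fit relative to DMSO.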
Myc proto-oncogene protein (Homo sapiens), sequence (P01106 whole entry, looked up): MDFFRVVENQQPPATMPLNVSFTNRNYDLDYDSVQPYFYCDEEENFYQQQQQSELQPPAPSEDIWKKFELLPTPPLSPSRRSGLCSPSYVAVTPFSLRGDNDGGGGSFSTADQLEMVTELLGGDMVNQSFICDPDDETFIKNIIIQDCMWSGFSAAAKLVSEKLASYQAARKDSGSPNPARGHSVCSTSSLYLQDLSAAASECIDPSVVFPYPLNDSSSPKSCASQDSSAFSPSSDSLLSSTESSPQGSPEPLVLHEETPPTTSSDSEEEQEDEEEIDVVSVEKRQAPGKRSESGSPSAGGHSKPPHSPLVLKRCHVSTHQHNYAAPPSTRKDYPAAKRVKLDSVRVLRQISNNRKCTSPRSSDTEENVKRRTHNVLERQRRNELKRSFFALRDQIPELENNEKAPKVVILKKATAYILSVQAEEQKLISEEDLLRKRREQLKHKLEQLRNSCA

The nature of assay [2]: ATG_NF_kB_CIS: Attagene CIS-FACTORIAL HepG2 Assay for human Nuclear Factor Kappa B (NF-kB) (AID 2282991). The note with it: HepG2 Attagene cis-factorial NF-kB reporter mRNA; actives raise or lower the signal. An outline of the steps: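 Readout is reporter transcript level, gain or loss versus DMSO, measured 24 h post-dose via RT-PCR, fluorescent labelling and capillary electrophoresis. Human HepG2 liver cells carried transiently transfected CIS reporter constructs reflecting endogenous factors.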

Assay [3] in a line: ATG_NRF2_ARE_CIS: Attagene CIS-FACTORIAL HepG2 Assay for human Nuclear Factor Erythroid 2 Related Factor 2 (NFR2) response to Antioxidant Response Elements (ARE) (AID 2282992). The note with it: HepG2 Attagene ARE/NRF2 reporter, transcription factor activity; actives raise or lower the signal. The gist of the method:
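Endogenous transcription factor activity read out as reporter transcript levels (RT-PCR plus capillary electrophoresis, fluorescence) in transiently transfected HepG2 cells. Measured at 24 h after dosing; gain or loss of signal fitted versus DMSO.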

Assay [4] in a line: ATG_Oct_MLP_CIS: Attagene CIS-FACTORIAL HepG2 Assay for human Octamer-Binding Transcription Factor (Oct) (AID 2282993). The note with it: HepG2 Attagene cis-factorial Oct reporter, mRNA; actives raise or lower the signal. An outline of the steps:
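Transient MRTU transfection of HepG2 → 24 h compound treatment → RNA isolation, reverse transcription, PCR → 6-FAM primer extension, HpaI digest → capillary electrophoresis. Activity fitted both directions against DMSO.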

Assay [5] has as its target Cellular tumor antigen p53 (Homo sapiens) (UniProt P04637). As to the kind of experiment: ATG_p53_CIS: Attagene CIS-FACTORIAL HepG2 Assay for human p53 Transcription Factor (AID 2282994). The note with it: HepG2 p53 cis-element reporter, Attagene mRNA; actives raise or lower the signal. The gist of the method: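 Endogenous p53 activity read in transiently transfected HepG2 from a cis-element-driven reporter transcript after 24 h exposure. RNA reverse-transcribed, PCR-amplified, fluorescently labelled and sized by capillary electrophoresis; gain or loss fitted against DMSO baseline.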

Assay [6] has as its target human Peroxisome Proliferator-activated Receptor delta (PPARd), PPARD (gene 5467) (UniProt Q03181). As to the kind of experiment: ATG_PPARd_TRANS: Attagene TRANS-FACTORIAL HepG2 Assay for human Peroxisome Proliferator-activated Receptor delta (PPARd) (AID 2283002; active means hit-call score of the fitted dose curve at least 0.9, where 1 is the maximum). An outline of the steps:
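HepG2 cells transiently transfected with GAL4-UAS multiplexed reporter units driven by exogenous chimeric NR-GAL4 proteins; 24 h compound exposure. Reporter mRNA measured by RT-PCR, 6-FAM primer extension, HpaI digestion and capillary electrophoresis; gain of signal fitted relative to DMSO.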

For assay [7], the target named is Nuclear receptor subfamily 1 group I member 2 (Homo sapiens) (UniProt O75469). In words: ATG_PXR_TRANS: Attagene TRANS-FACTORIAL HepG2 Assay for human Pregnane X Receptor (PXR) (AID 2283008; active means hit-call score of the fitted dose curve at least 0.9, where 1 is the maximum). The gist of the method: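 Transactivation by exogenous PXR–GAL4 fusion measured as reporter transcript induction after 24 h compound treatment of transfected human HepG2 cells. Read-out via RT-PCR and capillary electrophoresis of labelled fragments, fitted upward relative to DMSO.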
Nuclear receptor subfamily 1 group I member 2 (Homo sapiens), sequence (O75469 whole entry, looked up, the tested form may be a part): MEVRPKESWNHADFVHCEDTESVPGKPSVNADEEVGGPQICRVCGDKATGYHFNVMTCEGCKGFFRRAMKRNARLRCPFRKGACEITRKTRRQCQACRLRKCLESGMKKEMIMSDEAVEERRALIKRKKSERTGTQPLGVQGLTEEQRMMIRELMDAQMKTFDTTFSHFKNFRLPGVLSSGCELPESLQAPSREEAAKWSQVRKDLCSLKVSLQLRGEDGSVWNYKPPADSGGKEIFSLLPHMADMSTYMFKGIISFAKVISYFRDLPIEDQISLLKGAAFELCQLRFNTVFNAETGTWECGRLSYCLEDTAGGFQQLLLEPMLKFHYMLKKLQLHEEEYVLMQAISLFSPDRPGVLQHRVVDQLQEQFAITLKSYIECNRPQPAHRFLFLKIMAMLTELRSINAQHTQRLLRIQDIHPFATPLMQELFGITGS

In assay [8] the target is human RAR-related Orphan Receptor beta (RORb), RORB (gene 6096) (UniProt Q92753). In words: ATG_RORb_TRANS: Attagene TRANS-FACTORIAL HepG2 Assay for human RAR-related Orphan Receptor beta (RORb) (AID 2283010; active means hit-call score of the fitted dose curve at least 0.9, where 1 is the maximum). The gist of the method: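 Transfect HepG2 with multiple GAL4-UAS reporter transcription units; dose chemicals for 24 h; isolate RNA, reverse-transcribe and PCR-amplify reporter sequences; label, digest and resolve fragments by capillary electrophoresis; fit increases relative to DMSO.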
human RAR-related Orphan Receptor beta (RORb), RORB (gene 6096), sequence (Q92753 whole entry, looked up, the tested form may be a part): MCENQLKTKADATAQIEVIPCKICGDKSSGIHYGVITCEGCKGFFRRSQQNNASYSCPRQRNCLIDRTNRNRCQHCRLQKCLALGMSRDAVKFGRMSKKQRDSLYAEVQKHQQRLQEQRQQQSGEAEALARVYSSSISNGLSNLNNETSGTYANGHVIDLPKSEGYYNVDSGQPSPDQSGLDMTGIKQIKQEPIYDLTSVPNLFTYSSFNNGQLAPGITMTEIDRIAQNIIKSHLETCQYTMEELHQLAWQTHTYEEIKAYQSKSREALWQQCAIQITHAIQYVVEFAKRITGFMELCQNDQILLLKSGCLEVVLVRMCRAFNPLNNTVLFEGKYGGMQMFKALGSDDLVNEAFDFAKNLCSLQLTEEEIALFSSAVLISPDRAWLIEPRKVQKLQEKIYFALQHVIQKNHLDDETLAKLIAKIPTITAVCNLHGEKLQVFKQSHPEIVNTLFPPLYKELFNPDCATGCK

Assay [9] has as its target human Peroxisome Proliferator-activated Receptor alpha (PPARa), PPARA (gene 5465) (UniProt Q07869). As to the kind of experiment: ATG_PPARa_TRANS: Attagene TRANS-FACTORIAL HepG2 Assay for human Peroxisome Proliferator-activated Receptor alpha (PPARa) (AID 2283001; active means hit-call score of the fitted dose curve at least 0.9, where 1 is the maximum). An outline of the steps: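 HepG2, transient MRTU transfection, 24 h treatment. RT-PCR → FAM labelling → capillary electrophoresis. Fit vs DMSO, positive direction.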

Assay [10] concerns the target Peroxisome proliferator-activated receptor gamma (Homo sapiens) (UniProt P37231). In words: ATG_PPARg_TRANS: Attagene TRANS-FACTORIAL HepG2 Assay for human Peroxisome Proliferator-activated Receptor-gamma (PPARg) (AID 2283007; active means hit-call score of the fitted dose curve at least 0.9, where 1 is the maximum). An outline of the steps:
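After 24 h of chemical exposure, transfected HepG2 cells carrying PPARγ-Gal4 chimera reporter constructs are lysed for RNA. Reporter transcripts are measured by RT-PCR and capillary electrophoresis with fluorescent labelling, and gain of signal is fitted versus DMSO.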

Assay [11] can be described thus: BSK_3C_TissueFactor: BioMAP Diversity Plus: 3C Assay for Tissue Factor Biomarker Activity (AID 2282997). The note with it: BioMAP 3C HUVEC, tissue factor biomarker readout; actives raise or lower the signal. The gist of the method:
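In this endothelial system, HUVEC are treated for 24 h and Tissue Factor is assessed by ELISA, normalised to DMSO.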

A short description of assay [12]: BSK_3C_uPAR: BioMAP Diversity Plus: 3C Assay for Urokinase-type plasminogen activator receptor (uPAR) Biomarker Activity (AID 2282998). To be noted: BioMAP 3C HUVEC, uPAR biomarker ELISA; actives raise or lower the signal. The gist of the method:
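ELISA readout of uPAR on human vascular endothelium (umbilical vein primary cells), taken 24 h after chemical dosing. Increases and decreases are both fitted relative to DMSO vehicle.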
A general note: In an ELISA, binding on a coated surface is turned into a signal by an enzyme label.

The nature of assay [13]: BSK_3C_VCAM1: BioMAP Diversity Plus: 3C Assay for Vascular cell adhesion molecule 1 (VCAM1) Biomarker Activity (AID 2282999). The note with it: BioMAP 3C HUVEC, VCAM1 ELISA, cytokine-stimulated; actives raise or lower the signal. The gist of the method:
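HUVEC primary cells, 24 h compound exposure; VCAM-1 by ELISA; gain/loss of signal fitted bidirectionally vs DMSO baseline.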

Assay [14] can be described thus: BSK_4H_Eotaxin3: BioMAP Diversity Plus: 4H Assay for Eotaxin 3 Biomarker Activity (AID 2283000).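 Further: CCL26 protein level quantified by ELISA in parallel with SRB cytotoxicity check.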 To be noted: primary human endothelial cells (HUVEC); actives raise or lower the signal. An outline of the steps: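 ELISA quantitation of CCL26 (Eotaxin-3) protein from chemically dosed human vascular endothelial cells at 24 h; increases and decreases both scored relative to DMSO-treated baseline.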

Read-out in assay [15]: Intercellular Adhesion Molecule 1 (ICAM1), ICAM1 (gene 3383)
As to the kind of experiment: BSK_3C_ICAM1: BioMAP Diversity Plus: 3C Assay for Intercellular Adhesion Molecule 1 (ICAM1) Biomarker Activity (AID 2283003). To be noted: primary human endothelial cells (HUVEC); actives raise or lower the signal. The gist of the method: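 Chemicals are dosed onto primary human umbilical vein endothelium (3C system). After 24 h, ICAM-1 is measured by ELISA, and responses are fitted bidirectionally relative to DMSO.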

Assay [16] in a line: BSK_3C_Proliferation: Cell Proliferation Assessment in the BioMAP Diversity Plus: 3C Assay (AID 2283006). The note with it: primary human endothelial cells (HUVEC). The gist of the method: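 Cells (human umbilical vein endothelial, sub-confluent) receive test chemical; after 48 h they are fixed in 10% trichloroacetic acid, stained with 0.1% SRB and read at 560 nm. Activity is referenced to DMSO, fitting increases and decreases.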

The target in assay [17] is human Retinoic Acid Receptor beta (RARb), RARB (gene 5915) (UniProt P10826). In words: ATG_RARb_TRANS: Attagene TRANS-FACTORIAL HepG2 Assay for human Retinoic Acid Receptor beta (AID 2283004; active means hit-call score of the fitted dose curve at least 0.9, where 1 is the maximum). The gist of the method: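 Fluorescent capillary-electrophoresis detection of GAL4-UAS reporter mRNA defines the endpoint, with induction over DMSO-treated wells scored as activity. Transiently transfected human hepatoma HepG2 cells expressing exogenous NR–Gal4 proteins are exposed to test chemicals for 24 h.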
human Retinoic Acid Receptor beta (RARb), RARB (gene 5915), sequence (P10826 whole entry, looked up, the tested form may be a part): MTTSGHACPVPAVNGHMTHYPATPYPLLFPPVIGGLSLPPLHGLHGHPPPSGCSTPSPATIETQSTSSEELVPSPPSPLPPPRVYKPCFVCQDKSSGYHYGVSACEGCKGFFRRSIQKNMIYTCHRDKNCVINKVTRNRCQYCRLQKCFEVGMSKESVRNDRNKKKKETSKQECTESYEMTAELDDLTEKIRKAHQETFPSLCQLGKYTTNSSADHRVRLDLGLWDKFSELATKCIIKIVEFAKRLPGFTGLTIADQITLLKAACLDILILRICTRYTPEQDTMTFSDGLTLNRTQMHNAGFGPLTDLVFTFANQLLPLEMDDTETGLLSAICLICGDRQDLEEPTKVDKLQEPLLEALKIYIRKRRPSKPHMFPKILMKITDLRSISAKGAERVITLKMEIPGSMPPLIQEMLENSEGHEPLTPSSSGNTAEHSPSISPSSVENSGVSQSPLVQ

Assay [18] deals with Retinoic acid receptor alpha (Homo sapiens) (UniProt P10276). As to the kind of experiment: ATG_RARa_TRANS: Attagene TRANS-FACTORIAL HepG2 Assay for human Retinoic Acid Receptor alpha (RARa) (AID 2283005; active means hit-call score of the fitted dose curve at least 0.9, where 1 is the maximum). An outline of the steps: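 HepG2 transiently transfected with multiplex GAL4-UAS reporter units including a human RARa–GAL4 chimera; 24 h compound exposure. Reporter mRNA quantified by RT-PCR, 6-FAM labeling and capillary electrophoresis; gain of signal versus DMSO.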
Retinoic acid receptor alpha (Homo sapiens), sequence (P10276 whole entry, looked up, the tested form may be a part): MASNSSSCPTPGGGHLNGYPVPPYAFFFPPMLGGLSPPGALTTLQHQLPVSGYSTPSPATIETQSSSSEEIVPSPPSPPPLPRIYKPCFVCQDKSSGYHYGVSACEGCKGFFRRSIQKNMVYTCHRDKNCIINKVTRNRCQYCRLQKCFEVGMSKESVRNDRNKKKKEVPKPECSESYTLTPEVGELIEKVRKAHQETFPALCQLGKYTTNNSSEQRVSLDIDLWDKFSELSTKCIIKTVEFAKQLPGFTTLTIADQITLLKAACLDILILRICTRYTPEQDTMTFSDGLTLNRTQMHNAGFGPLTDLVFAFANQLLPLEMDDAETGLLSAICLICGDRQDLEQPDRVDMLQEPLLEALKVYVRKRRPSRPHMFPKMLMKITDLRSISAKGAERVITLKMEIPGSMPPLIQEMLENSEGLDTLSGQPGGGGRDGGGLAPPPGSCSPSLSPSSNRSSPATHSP

Assay [19] has as its target human Retinoic Acid Receptor gamma (RARg), RARG (gene 5916) (UniProt P13631). In words: ATG_RARg_TRANS: Attagene TRANS-FACTORIAL HepG2 Assay for human Retinoic Acid Receptor gamma (RARg) (AID 2283009; active means hit-call score of the fitted dose curve at least 0.9, where 1 is the maximum). The gist of the method: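 TRANS format measured activity of exogenous NR-GAL4 fusion (RARg) in transfected HepG2 liver cells after 24 h dosing. Induced reporter RNA was detected by RT-PCR/capillary electrophoresis fluorescence, analysed in the positive direction against DMSO.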

human Peroxisome Proliferator-activated Receptor delta (PPARd), PPARD (gene 5467), sequence (Q03181 whole entry, looked up, the tested form may be a part): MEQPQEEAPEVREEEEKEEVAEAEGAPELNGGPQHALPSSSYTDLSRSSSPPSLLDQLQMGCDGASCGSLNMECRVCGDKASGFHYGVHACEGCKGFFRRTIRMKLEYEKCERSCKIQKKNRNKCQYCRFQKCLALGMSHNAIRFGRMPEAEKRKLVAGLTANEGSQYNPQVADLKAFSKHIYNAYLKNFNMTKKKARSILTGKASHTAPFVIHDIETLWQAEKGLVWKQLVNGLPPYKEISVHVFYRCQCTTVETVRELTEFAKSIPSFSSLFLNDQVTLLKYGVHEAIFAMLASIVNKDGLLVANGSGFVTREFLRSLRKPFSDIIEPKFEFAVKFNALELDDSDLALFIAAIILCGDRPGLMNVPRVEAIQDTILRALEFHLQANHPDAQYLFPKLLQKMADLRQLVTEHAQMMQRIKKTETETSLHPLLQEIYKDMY
Cellular tumor antigen p53 (Homo sapiens), sequence (P04637 whole entry, looked up): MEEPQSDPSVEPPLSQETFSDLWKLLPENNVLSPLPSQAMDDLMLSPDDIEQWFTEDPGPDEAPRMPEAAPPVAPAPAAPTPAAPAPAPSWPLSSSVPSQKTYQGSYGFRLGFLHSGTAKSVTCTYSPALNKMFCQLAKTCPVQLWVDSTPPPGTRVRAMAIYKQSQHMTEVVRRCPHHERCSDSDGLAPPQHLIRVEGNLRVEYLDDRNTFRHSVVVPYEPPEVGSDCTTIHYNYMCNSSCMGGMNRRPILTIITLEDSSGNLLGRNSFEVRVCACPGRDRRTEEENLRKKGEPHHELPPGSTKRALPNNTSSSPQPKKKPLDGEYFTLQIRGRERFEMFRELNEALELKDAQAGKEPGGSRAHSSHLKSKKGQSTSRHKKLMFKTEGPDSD
Peroxisome proliferator-activated receptor gamma (Homo sapiens), sequence (P37231 whole entry, looked up, the tested form may be a part): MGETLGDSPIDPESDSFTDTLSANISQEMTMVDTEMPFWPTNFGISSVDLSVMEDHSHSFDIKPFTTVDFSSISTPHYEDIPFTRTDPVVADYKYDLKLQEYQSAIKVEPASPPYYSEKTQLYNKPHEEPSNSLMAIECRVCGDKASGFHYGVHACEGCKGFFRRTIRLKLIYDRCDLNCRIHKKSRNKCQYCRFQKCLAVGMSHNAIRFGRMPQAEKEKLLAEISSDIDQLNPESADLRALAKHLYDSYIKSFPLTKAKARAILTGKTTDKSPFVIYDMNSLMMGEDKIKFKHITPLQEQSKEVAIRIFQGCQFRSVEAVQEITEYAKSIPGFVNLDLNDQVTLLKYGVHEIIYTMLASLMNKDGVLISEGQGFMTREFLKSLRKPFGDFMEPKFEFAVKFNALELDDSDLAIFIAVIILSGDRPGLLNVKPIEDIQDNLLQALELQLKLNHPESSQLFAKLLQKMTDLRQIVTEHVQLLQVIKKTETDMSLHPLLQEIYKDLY
human Peroxisome Proliferator-activated Receptor alpha (PPARa), PPARA (gene 5465), sequence (Q07869 whole entry, looked up): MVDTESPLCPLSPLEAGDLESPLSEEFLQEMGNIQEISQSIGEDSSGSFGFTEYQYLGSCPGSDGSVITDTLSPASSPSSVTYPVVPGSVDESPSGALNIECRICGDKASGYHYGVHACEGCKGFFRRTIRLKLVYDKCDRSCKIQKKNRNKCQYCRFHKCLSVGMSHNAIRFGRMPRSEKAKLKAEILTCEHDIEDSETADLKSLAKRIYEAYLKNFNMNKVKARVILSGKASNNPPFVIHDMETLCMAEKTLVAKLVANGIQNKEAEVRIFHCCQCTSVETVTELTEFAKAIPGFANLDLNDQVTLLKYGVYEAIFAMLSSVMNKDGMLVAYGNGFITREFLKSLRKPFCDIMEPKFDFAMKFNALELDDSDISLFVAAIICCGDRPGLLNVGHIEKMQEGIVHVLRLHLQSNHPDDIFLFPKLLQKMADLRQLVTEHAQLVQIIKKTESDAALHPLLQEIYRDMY
human Retinoic Acid Receptor gamma (RARg), RARG (gene 5916), sequence (P13631 whole entry, looked up, the tested form may be a part): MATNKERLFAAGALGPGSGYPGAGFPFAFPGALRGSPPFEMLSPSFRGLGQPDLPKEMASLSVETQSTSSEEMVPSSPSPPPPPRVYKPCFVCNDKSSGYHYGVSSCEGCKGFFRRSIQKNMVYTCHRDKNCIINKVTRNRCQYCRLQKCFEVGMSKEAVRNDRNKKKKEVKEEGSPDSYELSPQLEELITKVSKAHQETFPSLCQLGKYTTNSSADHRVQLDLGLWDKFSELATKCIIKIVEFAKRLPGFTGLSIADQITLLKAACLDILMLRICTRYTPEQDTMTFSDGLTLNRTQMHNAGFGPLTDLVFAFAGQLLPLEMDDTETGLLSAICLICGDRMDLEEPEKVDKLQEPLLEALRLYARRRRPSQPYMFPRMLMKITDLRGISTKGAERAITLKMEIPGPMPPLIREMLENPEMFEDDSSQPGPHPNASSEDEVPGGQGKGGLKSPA

Turning to `CCCCS(=O)(=O)Cl`, the compound was classed as inactive in [1], in [2], in assay [3], in assay [4], in [5] and in [6]. Also, the outcome in assay [7] and in assay [8] was inactive.

As to `COc1ccc(N)cc1`, the call in [1], in assay [3], in assay [4], in [5], in assay [9] and in [6] was inactive. Also, the call in assay [10], in assay [7] and in assay [8] was inactive.

Consider `O=C(O)COc1cc(Cl)c(Cl)cc1Cl`, for which the outcome in assay [1], in assay [3], in assay [4], in [11], in assay [12] and in assay [13] was inactive. Further, the result in [14], in assay [6], in assay [15] and in [16] was inactive. For the same compound, the half-maximal activity concentration (AC50) (in general, the concentration at which the activity in the assay is half-maximal) in assay [10] was 32.6 µM (active).

`C=C(C)[C@@H]1CC=C(C=O)CC1`: the result in [1], in assay [2], in assay [4], in assay [5] and in assay [6] was inactive. Moreover, the concentration at half-maximal activity (AC50) in assay [3] was 80.5 µM (active); in assay [10], 22.5 µM (active); in assay [7], 11 µM (active).

As to `CCCCCCCCBr`, the call in assay [1], in assay [2], in [4], in assay [5], in [9] and in assay [10] was inactive.

For the compound `CN(C)c1ccc(N=O)cc1`, the outcome in assay [1], in assay [4], in [9], in assay [6], in assay [17] and in assay [18] was inactive. Besides, the compound was called inactive in assay [10], in assay [7], in [19] and in [8]. For the same compound, the figures for the concentration at half-maximal activity (AC50) in assay [2], in assay [3] and in assay [5] were 6.42 µM (active), 1.39 µM (active) and 44.6 µM (active), respectively.

Take `Nc1ncn[nH]1`: the compound was called inactive in assay [1], in [3], in [4] and in assay [6].

With `CCN(CC)C(=O)C(Cl)=C(C)OP(=O)(OC)OC`, the compound was classed as inactive in assay [1], in assay [2], in [4], in assay [5], in assay [11] and in assay [12]. Besides, the result in assay [13], in assay [14], in assay [9], in assay [6], in assay [15] and in assay [16] was inactive. For the same compound, the outcome in assay [10], in assay [7] and in assay [8] was inactive.
